# Rows were chosen to be rich in hits. Some 8% of all compounds tested hit in one or more screens of this group.
# Gal4-VP16 FLuc: counter-screen for ROR gamma inhibitors: Gal4-VP16 reporter; Drosophila S2 Gal4-VP16 UAS-luciferase, luminescence, 20 h; Potency, µM (series often up to 53.6 µM), inactives show top-dose activity, negative = inhibition, hits mostly inhibitors; 3.5% of 310,000 active;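 further: Gal4-VP16 expression switched on by copper sulfate through the metallothionein promoter; potency means the concentration at half of the fitted maximal effect; nearly all actives have a fitted effect of over 50% in size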
# Coupling enz: counter-screen for Giardia aldolase inhibitors: coupling enzyme system. coupling enzyme system counterscreen, AmpLite Red fluorescence. activity change, negative = inhibition, % at 58.2 µM, hits read low. 0.67% of 290,000 active. AID 2472; in the data active means activity change below about -30%
#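 First, compound is pin-transferred into glyceraldehyde-3-phosphate coupling-enzyme reagent at 57.5 uM final and held 10 min at RT. Next, substrate, coupling system and AmpLite Red are added. After 20 min RT, fluorescence (525/598 nm) is read.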
# TSHR antagonist: antagonists of human thyroid stimulating hormone receptor | TSHR-expressing cells, TSH-stimulated cAMP HTRF, 2 h; hits give low values | activity change, negative = inhibition, % at 11.5 µM | 0.2% of 330,000 active | AID 504810;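 active means activity change below a set negative limit, meaning inhibition stronger than a set level, cut at about -70% in these data; inconclusive means activity change between two set negative limits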
# Target sequence (P16473 whole entry, looked up): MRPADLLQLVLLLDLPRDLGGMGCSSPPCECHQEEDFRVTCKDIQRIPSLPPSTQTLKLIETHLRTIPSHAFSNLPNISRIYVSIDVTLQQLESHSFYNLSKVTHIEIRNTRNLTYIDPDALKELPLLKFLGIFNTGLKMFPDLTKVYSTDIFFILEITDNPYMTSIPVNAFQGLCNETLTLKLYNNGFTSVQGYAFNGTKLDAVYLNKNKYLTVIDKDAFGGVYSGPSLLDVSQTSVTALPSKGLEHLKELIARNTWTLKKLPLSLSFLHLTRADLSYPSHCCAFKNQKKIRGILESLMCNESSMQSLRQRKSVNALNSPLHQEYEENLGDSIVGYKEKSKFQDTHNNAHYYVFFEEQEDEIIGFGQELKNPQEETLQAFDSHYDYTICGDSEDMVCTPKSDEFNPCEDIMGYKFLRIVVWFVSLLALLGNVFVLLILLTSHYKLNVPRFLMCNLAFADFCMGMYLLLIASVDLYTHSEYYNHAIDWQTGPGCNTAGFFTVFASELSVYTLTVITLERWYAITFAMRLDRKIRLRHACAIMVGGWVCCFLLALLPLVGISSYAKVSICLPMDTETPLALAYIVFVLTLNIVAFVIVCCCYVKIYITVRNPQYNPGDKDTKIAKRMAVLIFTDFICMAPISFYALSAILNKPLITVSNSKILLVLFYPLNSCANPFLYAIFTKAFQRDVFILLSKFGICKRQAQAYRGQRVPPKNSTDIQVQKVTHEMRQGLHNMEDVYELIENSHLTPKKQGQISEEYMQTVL
#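 Inhibition of cAMP made by TSHR-expressing cells under TSH stimulation (4nM final, EC80; 2 h, 37 deg C) is quantified with a one-step lysis HTRF kit, anti-cAMP cryptate versus cAMP-d2.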
# ELG1 DNA repair: blocks ELG1-dependent DNA repair in HEK293T cells; HEK293T ELG1-luciferase reporter, luminescence, 16 h; DNA damage induced by 5-fluorouridine; Potency, µM (top dose mostly 46.1 µM), for the others: top-dose activity change, negative = inhibition, usual class: inhibitors; 2.3% of 330,000 active; AID 504467; further: potency means the concentration at half of the fitted maximal effect; nearly all actives have a fitted effect of over 55% in size
#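 Step one: seed 2,000 cells per well. Step two: pin-transfer compound or DMSO alongside 5-fluorouridine. Step three: incubate 16 hr, 37 °C, 5% CO2. Step four: add ONE-Glo, wait 30 min, read luminescence.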
# RORgamma inh: inhibitors of mouse ROR gamma transcriptional activity. Drosophila S2 Gal4-RORgamma UAS-luciferase reporter, 20 h. 5.4% of 310,000 active. Potency, µM (series often up to 53.6 µM), for inactives: at the top dose activity change, negative = inhibition, most hits filed as inhibitors; further: potency means the concentration at half of the fitted maximal effect; nearly all actives have a fitted effect of over 60% in size
#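 Luminescence from a UAS-regulated Photinus luciferase reporter in stably transfected Drosophila Schneider cells is measured; decreased signal marks ROR gamma inhibition. Fusion expression is induced by 700 uM copper sulfate for 20 hr.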
# An asterisk follows results filed as active; ? = inconclusive; · = no result shown; [ ] = another dose, or the depositor's remark. Unless noted, the call rests on the fitted dose curve; in most records, active means well fitted curve in the direction sought with a large enough effect; inconclusive means small, poorly fitted or top-dose-only effect, or another doubt; inactive means no such curve, though single readings can be large; an effect the other way counts as inactive or inconclusive. On the % scale 0 is the no-effect control and ±100 the full control effect.
SMILES,Gal4-VP16 FLuc,Coupling enz,TSHR antagonist,ELG1 DNA repair,RORgamma inh
COC(=O)[C@@]1(Cc2ccc(F)cc2)[C@H]2c3cc(C(=O)N4CCCC4)n(Cc4cccc5ccccc45)c3C[C@H]2CN1C(=O)c1ccccc1,-2.2%,-2.5,·,·,6.7%
CCN(CC)c1ccc(N=C2C(=O)Nc3ccccc32)cc1,-0.2%,-11.4,-15.2,16.4µM*,-18.2%
CCOc1cc(/C=N/NC(=O)CN(CCc2ccccc2)S(=O)(=O)c2ccc(NC(C)=O)cc2)ccc1O,1.7%,1.5,-3.7,25.9µM*,?
COc1cc(Nc2nnc(C)s2)c(Cl)cc1Cl,-11.3%,-0.3,10.3,-23.3%,-9.2%
COc1ccc(C2=NN(C(=O)CSc3nnc(C)n3C)C(c3ccco3)C2)cc1 (stereo not drawn),-1.7%,2.3,5.2,0.1%,30.2%
CC(Nc1ccc2ccccc2c1)C(=O)N/N=C/c1ccncc1 (stereo not drawn),·,·,0.9,0.6%,·
COc1cc(S(=O)(=O)Nc2ccc3nc(C)sc3c2)ccc1NC(C)=O,·,·,-0.5,-9.4%,·
CC/C(=N\NC(=O)c1ccoc1C)c1ccc(C)o1,10.0%,0.5,-0.5,?,5.01µM*
C/C(=N/NC(=O)NC12CC3CC(CC(C3)C1)C2)c1ccccc1,1.2%,-1.6,-2.1,1.0%,-6.4%
CCC(CO)Oc1cc(NCc2ccccc2)c2ncn(C(C)C)c2c1 (stereo not drawn),·,·,8.3,-16.8%,·
O=C(Nc1nnc(-c2ccccc2)o1)C1CCCCC1,7.94µM*,0.6,-2.9,?,3.55µM*
O=C(c1ccc(F)cc1F)N1CCN(c2ccccn2)CC1,8.8%,3.8,-2.2,-0.9%,13.3%
CSCC[C@H](NC(=O)CNC(=O)CNC(=O)[C@H](CO)NC(=O)[C@H](CCCNC(=N)N)NC(=O)[C@H](CO)NC(=O)[C@H](CC(C)C)NC(=O)[C@H](CC(C)C)NC(=O)CNC(=O)[C@H](C)NC(=O)[C@H](CC(C)C)NC(=O)[C@H](CCCNC(=N)N)NC(=O)[C@H](Cc1cnc[nH]1)NC(=O)[C@@H](NC(=O)[C@@H](N)C(C)C)[C@@H](C)O)C(=O)N[C@H](C(=O)N[C@@H](CCCCN)C(=O)N[C@@H](CO)C(=O)N[C@@H](CC(N)=O)C(=O)N[C@@H](Cc1ccccc1)C(=O)N[C@H](C(=O)N1CCC[C@H]1C(=O)N[C@H](C(=O)N[C@@H](CC(N)=O)C(=O)N[C@H](C(=O)NCC(=O)N[C@@H](CO)C(=O)N[C@@H](CCCCN)C(=O)N[C@@H](C)C(=O)N[C@@H](Cc1ccccc1)C(N)=O)C(C)C)[C@@H](C)O)C(C)C)C(C)C,-11.6%,0.0,·,·,10.1%
COc1ccc(-n2nc(C(=O)NCC(=O)NCCCN3CCN(C)CC3)c3ccccc3c2=O)cc1,-0.7%,-1.8,-100.2*,0.0%,-16.8%
COC(=O)c1ccc(CN2[C@@H]3C[C@@H](O)CC[C@@H]3C[C@H]2C(=O)OC)cc1,-9.3%,1.8,·,·,-12.6%
CC(NCc1ccc(S(N)(=O)=O)cc1)C(=O)N1c2ccccc2CC1C (stereo not drawn),2.7%,1.1,0.9,-3.4%,2.1%
O=C(NC1CCCCCCC1)C1CCN(c2nc3ccccc3o2)CC1,·,-0.5,-33.9,16.4µM*,-19.1%
O=C(CCN1C(=O)/C(=C/c2ccc(F)cc2)SC1=S)N[C@@H](CO)Cc1ccccc1,11.0%,-1.2,-3.2,-0.3%,-15.4%
Cc1ccc(C2(O)C(=O)c3ccccc3C2=O)c(O)c1C,6.1%,-1.6,-5.2,-24.4%,22.5%
C/C(=N\NC(=S)Nc1ccccc1C)C1Cc2ccccc2C(=O)O1 (stereo not drawn),?,1.4,-2.0,?,2.82µM*
COC(=O)C/C=C\[C@H](C)[C@H](CO)NS(=O)(=O)c1ccc(C)cc1,3.5%[10 µM],0.6,·,·,-22.3%[10 µM]
Cc1ccc(C)c(CN2CCSCC2)c1,2.4%,1.0,-8.0,-0.9%,1.1%
O=C(O)CCNS(=O)(=O)c1ccc2ccccc2c1,-7.7%,8.9,-4.4,3.8%,5.0%
CS(=O)(=O)N1CCc2cc(-c3csc(NC(=O)Cc4ccccc4)n3)ccc21,-9.4%,-0.1,-17.0,18.4µM*,?
C[C@H](CO)N1C[C@H](C)[C@@H](CN(C)S(=O)(=O)c2cccs2)Oc2c(NS(=O)(=O)c3cn(C)cn3)cccc2C1=O,·,·,4.8,?,·
SMILES,Gal4-VP16 FLuc,Coupling enz,TSHR antagonist,ELG1 DNA repair,RORgamma inh
Cn1cccc1-c1cc(C(=O)N/N=C/c2cc(Br)ccc2O)[nH]n1,10µM*,-0.2,-8.2,?,7.08µM*
COc1ccc(NC(=S)NCC(O)c2ccccc2)c(OC)c1 (stereo not drawn),4.2%,3.9,-7.6,-0.2%,-3.3%
O=C(CN1CCN(CC(=O)Nc2ccccc2Cc2ccccc2)CC1)Nc1ccccc1Cl,0.5%,-0.5,4.9,25.9µM*,-9.0%
CC(C)Cn1nc(C(=O)Nc2cccc(S(=O)(=O)N3CCCC3)c2)c2ccccc2c1=O,·,·,-19.8,20.6µM*,·
Brc1ccc(-c2ccc(/C=N/Nc3nc(N4CCOCC4)nc(N4CCOCC4)n3)o2)cc1,1.9%,-0.5,-3.0,5.8µM*,-0.6%
CCOC(=O)c1[nH]c(CN2CCN(c3ccc(OC)cc3)CC2)c(C(=O)OCC)c1C,-24.0%,-2.7,-6.0,18.3µM*,33.9%
COc1ccc2[nH]c(C)c(CCNC(=S)Nc3ccccc3OC)c2c1,-1.1%,-2.4,-5.3,?,10µM*
O=C1C=C(c2ccc3c(c2)OCO3)C[C@@H](c2ccc(Cl)cc2)C1,·,·,22.8,12.7%,·
Cc1ccc(OCc2ccc(C(=O)Nc3nc4ccccc4n3C)o2)c([N+](=O)[O-])c1,3.16µM*,1.3,7.3,0.3%,5.62µM*
NC(=O)CSc1nc2scc(-c3ccc(Cl)cc3)c2c(=O)n1Cc1ccccc1,-16.1%,3.0,-8.3,16.4µM*,32.6%
CC(=O)c1cccc(OCC(O)CNCCc2ccc(Cl)cc2)c1 (stereo not drawn),3.3%,2.4,8.5,0.2%,-10.1%
CCNC(=S)N1CCC(NC(=O)C2CCCCC2)CC1,-1.9%,·,30.5,6.0%,8.7%
O=C(NC(=S)N1CCN(c2ccc(F)cc2)CC1)C12CC3CC(CC(C3)C1)C2,3.16µM*,0.3,-3.1,?,1.26µM*
Fc1ccccc1NC(=S)Nc1ccc(Br)cc1,?,6.9,10.7,-5.6%,11.2µM*
O=C(c1ccc(CS(=O)Cc2ccc(Cl)cc2)o1)N1CCN(c2ccc(F)cc2)CC1 (stereo not drawn),11.7%,3.0,-13.8,23.1µM*,30.7%
COC(=O)c1[nH]c2ccc(Br)cc2c1NC(=O)C(C)N1CCN(C2CCCCC2)CC1 (stereo not drawn),?,2.5,0.1,17.0%,1.8%
COc1ccc(N2C(=NC(=O)CCC3CCCC3)SC3CS(=O)(=O)CC32)cc1 (stereo not drawn),2.2%,0.6,3.9,?,-3.9%
Cn1c(=O)c2c(ncn2Cc2cccc(Cl)c2)n(C)c1=O,-4.1%,4.2,22.9,-23.1%,17.8%
Cc1cc(C)c(C)c(Cn2c(CO)nc3ccccc32)c1C,?,-16.4,-1.9,?,2µM*
COc1ccc(Cc2nnc(SCC(=O)NC3(C#N)CCCCC3)n2N)cc1,·,·,15.6,16.1%,·
CSc1nccc(-c2nn(-c3ccc(C)cc3)ccc2=O)n1,4.0%,1.7,20.3,?,5.9%
CCc1ccccc1OCC(=O)Nc1nc(-c2cccnc2)cs1,11.2µM*,-2.2,-5.9,-26.8%,3.16µM*
CCCN(CCC)C(=O)c1cc([N+](=O)[O-])cc2c1-c1ccc([N+](=O)[O-])cc1C2=C(C#N)C#N,?,-31.9*,11.4,-22.8%,-7.9%
CC(=O)Oc1cc(OC(C)=O)c2c(=O)cc(-c3ccc(OC(C)=O)c(OC(C)=O)c3)oc2c1,35.5µM*,1.1,·,·,?
O=C(Nc1nccs1)c1ccc(Br)s1,?,-0.4,-0.7,?,11.2µM*
CC(C)[C@H](NC(=O)c1ccc(C(C)(C)C)cc1)C(=O)N1CCN(Cc2ccc3c(c2)OCO3)CC1,·,·,-6.5,16.4µM*,·

# Assay outcomes: PubChem BioAssay, National Center for Advancing Translational Sciences (NCATS)
